Results taken from PubChem BioAssay (EPA / NIEHS).
Some compounds were tested as several samples or in several runs, with calls that do not always agree. Calls of active or inactive are those of the source. The calls were made as follows: active = hit-call score of the fitted dose curve at least 0.9, where 1 is the maximum; inactive = score below 0.9.

Assay: ATG_Oct_MLP_CIS: Attagene CIS-FACTORIAL HepG2 Assay for human Octamer-Binding Transcription Factor (Oct) (AID 2282993)
Settings: HepG2 Attagene cis-factorial Oct reporter, mRNA; actives raise or lower the signal
Procedure: ATG_CIS is a cell-based, multiplexed-readout assay that uses HepG2, a human liver cell line, with measurements taken at 24 hours after chemical dosing in a 24-well plate.ATG_Oct_MLP_CIS is one of 52 assay component(s) measured or calculated from the ATG_CIS assay. It is designed to make measurements of mRNA induction, a form of inducible reporter, as detected with fluorescence intensity signals by Reverse transcription polymerase chain reaction (RT-PCR) and Capillary electrophoresis technology.Data from the assay component ATG_Oct_MLP_CIS was analyzed into 1 assay endpoint. This assay endpoint, ATG_Oct_MLP_CIS, was analyzed with bidirectional fitting relative to DMSO as the negative control and baseline of activity. Using a type of inducible reporter, measures of mRNA for gain or loss-of-signal activity can be used to understand the reporter gene at the transcription factor-level as they relate to the gene POU2F1. Furthermore, this assay endpoint can be referred to as a primary readout, because this assay has produced multiple assay endpoints where this one serves a reporter gene function. To generalize the intended target to other relatable targets, this assay endpoint is annotated to the dna binding intended target family, where the subfamily is POU domain protein.
Human liver HepG2 cells are transiently transfected with multiple reporter transcription units (MRTUs) in 6-well plates using FuGene 6 reagent (Roche; 3 ml FuGene/1 mg DNA). The MRTU constructs are regulated by a cis-regulating element (promoter). […] A major difference between the CIS and TRANS system is that in CIS activities of endogenous TFs are measured, whereas the TRANS assay evaluates changes in activities of exogenous, chimeric NR-Gal4 proteins. […] At the end of 24 hour incubation, total RNA was isolated using TriZol reagent (Invitrogen). The isolated RNA is then reverse-transcribed using oligo(dT) primer and Mo-MLV reverse transcriptase (Invitrogen) with DNAse I (Ambion) treatment for 30 min. The one-tenth of the produced cDNA was amplified by PCR using Taq DNA polymerase (Invitrogen) and two reporter sequence-specific primers. The PCR products were fluorescently labeled by primer extension with 6-arboxyfluorescein (6-FAM) 5'-labeled reporter sequence-specific primer (2 min at 95 C, 20 s at 68 C and 10 min at 72 C) and these products were digested with 5U of HpaI (New England Biolabs) for 2h at 37 C. The fragments were purified using Qiaquick PCR columns (Qiagen), analyzed on an ABI 3130xL genetic analyzer (Applied Biosystems) with peak positions identified by using a set of X-rhodamine (ROX)-labeled MapMarker1000 molecular weight standards (BioVentures). The raw capillary electrophoresis data was processed using Attagraph software (Attagene).

outcome, inactive:
CCCCCCCCCC=CCC1CC(=O)OC1=O (stereo not given)
CCCCCCCCCCCCCCCC(=O)OC
COc1ccc(C#N)cc1
O=C(O)CN(CCCN(CC(=O)O)CC(=O)O)CC(=O)O
C=CC(=C)CC/C=C(\C)CCC=C(C)C
CCCCC(CC)C(=O)O (stereo not given)
CC=O
Clc1ccc(Nc2nnc(Cc3ccncc3)c3ccccc23)cc1
c1cc[nH]c1
Cc1[nH]nc2c1N=C(c1ccccc1Cl)c1cc([N+](=O)[O-])ccc1N2
O=S(=O)(O)C(F)(F)C(F)(F)C(F)(F)C(F)(F)C(F)(F)C(F)(F)C(F)(F)C(F)(F)C(F)(F)C(F)(F)F
Cc1ccc(C)c(S(=O)(=O)O)c1
CCC(=O)O
CCc1ccccc1O
CC(=O)Nc1ccc(S(N)(=O)=O)cc1
CCCCCCCCCCCC[N+](C)(C)Cc1ccccc1
Brc1cc(Br)c(Oc2c(Br)cc(Br)c(Br)c2Br)cc1Br
O=C(F)C(F)(F)C(F)(F)C(F)(F)C(=O)F
COc1cccc(O)c1
NCCN
O=S(=O)(O)c1ccc2cc(O)ccc2c1
CCCCCCCC(OC)OC
CCCCCCCCCCCCCC[n+]1ccccc1
Cc1ccc(C(=O)c2ccccc2)cc1
O=C(CC(=O)C(F)(F)C(F)(F)C(F)(F)F)c1cccs1
OCC(F)(F)C(F)(F)C(F)(F)C(F)(F)C(F)(F)C(F)(F)C(F)(F)C(F)(F)C(F)(F)C(F)(F)C(F)(F)F
COC(O)c1ccccc1 (stereo not given)
CCOCCOCC
C=CC(=O)OCCC(F)(F)C(F)(F)C(F)(F)C(F)(F)C(F)(F)C(F)(F)F
COC(=O)C(F)(F)C(F)(F)C(F)(F)F
C=CC(F)(F)C(F)(F)C(F)(F)C(F)(F)F
C=CC(C)(CCC=C(C)C)OC(C)=O (stereo not given)
CC[N+](CC)(CC)Cc1ccccc1
O=C1c2ccc(O)c(O)c2C(=O)c2c(O)ccc(O)c21
CCN(CCC#N)c1ccccc1
NC(=NCCCCCCN=C(N)/N=C(\N)Nc1ccc(Cl)cc1)/N=C(\N)Nc1ccc(Cl)cc1
CC(C)(C)C1CCCCC1O (stereo not given)

AC50, active:
CCCCCCCCCCCC[N+](C)(C)Cc1ccccc1 13.5 µM
O=C(CC(=O)C(F)(F)C(F)(F)C(F)(F)F)c1cccs1 9.28 µM
NC(=NCCCCCCN=C(N)/N=C(\N)Nc1ccc(Cl)cc1)/N=C(\N)Nc1ccc(Cl)cc1 23.5 µM
